The panel holds about 83,000 compounds, 20% with a hit somewhere; the sample as a whole holds those more often.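 A percent growth of 40 corresponds to 60% growth inhibition; 0 means no net growth; -100 means all cells died. Active threshold: below 10.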 Values without a mark were called inactive. Activity calls are given as the source filed them.

Among the test systems are SR leukemia; RPMI-8226 leukemia; OVCAR-8 ovarian; OVCAR-5 ovarian; OVCAR-4 ovarian; SK-OV-3 ovarian; IGROV1 ovarian; OVCAR-3 ovarian; HS 578T breast; NCI/ADR-RES ovarian.
Holding throughout (experiment): NCI-60 one-dose screen, 48 h (100 = growth as untreated, 0 = no growth, -100 = all killed)
Conditions in all cases: 10 µM unless noted

With `CCc1ccc(C(=O)/C=C/C23c4ccccc4C(c4ccccc42)C2C(=O)NC(=O)C23)cc1` (stereo not given), the growth was 0.497% (active) with SR leukemia; -35.1% (active) in the test with RPMI-8226 leukemia; -20% (active) in the test with OVCAR-8 ovarian; 15.7% with OVCAR-5 ovarian; 37.5% with OVCAR-4 ovarian; 38.6% in the test with SK-OV-3 ovarian. In addition, the growth was 0.604% (active) with IGROV1 ovarian, -59.7% (active) with OVCAR-3 ovarian, 41% with HS 578T breast and 4.03% (active) in the test with NCI/ADR-RES ovarian.

In the case of `COc1cc(CNS(=O)(=O)c2ccc(C)cc2)ccc1OCc1cn(-c2ccc(F)cc2)nn1`, the growth in the test with SR leukemia is 78.9%; with RPMI-8226 leukemia it was 61.1%; in the test with OVCAR-8 ovarian it was 95.5%; in the test on OVCAR-5 ovarian, 102%; in the test with OVCAR-4 ovarian, 72.2%; in the test on SK-OV-3 ovarian it was 85.2%. The growth was 94.1% in the test on IGROV1 ovarian, 91.1% with OVCAR-3 ovarian, 97.8% with HS 578T breast and 85.8% with NCI/ADR-RES ovarian.

`CN1CCN(C(=O)c2ccc(NC(=O)Nc3ccc(-c4nc(N5CCOCC5)c5cccn5n4)cc3)cc2)CC1`: the growth is 3.45% (active) in the test on SR leukemia; -2.3% (active) in the test on RPMI-8226 leukemia; -3.62% (active) in the test on OVCAR-8 ovarian; 0.331% (active) in the test on OVCAR-5 ovarian; -20.2% (active) in the test on OVCAR-4 ovarian; -31.2% (active) in the test on SK-OV-3 ovarian. In addition, the growth is -29.2% (active) in the test on IGROV1 ovarian, -5.24% (active) in the test on OVCAR-3 ovarian, -28.9% (active) in the test on HS 578T breast and 60.5% with NCI/ADR-RES ovarian.

In the case of `CN(C)CCCn1c2c(c3ncccc3c1=O)C(=O)c1ccccc1-2`, the growth is 15.2% with SR leukemia; 38.2% with RPMI-8226 leukemia; 31.3% in the test with OVCAR-8 ovarian; 46.5% with OVCAR-5 ovarian; 61.8% in the test on OVCAR-4 ovarian; 69.6% with SK-OV-3 ovarian. The growth with IGROV1 ovarian was 43.8%; in the test with OVCAR-3 ovarian, 57.4%; in the test with HS 578T breast, 75.8%; in the test with NCI/ADR-RES ovarian, 42.7%.

On to `Cc1cc(Cl)ccc1NC(=O)c1cc2ccccc2cc1O`, for which the growth is 3.8% (active) with SR leukemia; 6.82% (active) with RPMI-8226 leukemia; 7.81% (active) with OVCAR-8 ovarian; 30.5% in the test on OVCAR-5 ovarian; 22% in the test on OVCAR-4 ovarian; 36.7% in the test on SK-OV-3 ovarian. The growth with IGROV1 ovarian is 17.9%; in the test with OVCAR-3 ovarian, -3.47% (active); in the test on HS 578T breast it was -7.72% (active); with NCI/ADR-RES ovarian, 4.6% (active).

As to `CCOC(=O)/C=C1\S/C(=N\Nc2cc(=O)[nH]c3ccc(Cl)cc23)N(c2ccccc2)C1=O`, the growth in the test with SR leukemia was 4.23% (active); in the test on RPMI-8226 leukemia, 3.83% (active); with OVCAR-8 ovarian, 90.1%; in the test with OVCAR-5 ovarian it was 111%; in the test with OVCAR-4 ovarian, 76.2%; with SK-OV-3 ovarian, 102%. Besides, the growth was 62.9% with IGROV1 ovarian, 71.4% in the test on OVCAR-3 ovarian, 99.8% in the test with HS 578T breast and 101% in the test on NCI/ADR-RES ovarian.

Turning to `COc1cc(-c2nc(SCC(C)C)nc(Nc3cccc4ccccc34)c2C#N)cc(OC)c1OC`, the growth in the test with SR leukemia is 40.7%; with RPMI-8226 leukemia it was 91.2%; in the test on OVCAR-8 ovarian, 92.1%; with OVCAR-5 ovarian, 109%; with OVCAR-4 ovarian, 87.6%; with SK-OV-3 ovarian, 110%. Moreover, the growth in the test on IGROV1 ovarian was 106%; with OVCAR-3 ovarian, 117%; in the test with HS 578T breast, 106%; in the test with NCI/ADR-RES ovarian, 98.8%.

In the case of `CCCCCCC1(C)NCCO1` (stereo not given), the growth in the test on SR leukemia was 94.5%; with RPMI-8226 leukemia, 101%; in the test with OVCAR-8 ovarian it was 96.6%; in the test with OVCAR-5 ovarian it was 110%; in the test with OVCAR-4 ovarian, 96%; in the test on SK-OV-3 ovarian, 100%. Also, the growth in the test with IGROV1 ovarian was 79.8%; in the test with OVCAR-3 ovarian, 114%; in the test on HS 578T breast it was 126%; in the test with NCI/ADR-RES ovarian it was 108%.

`C#Cc1cccc(Nc2ncnc3ccc(-c4cncc(NS(C)(=O)=O)c4)cc23)c1`: the growth is 7.86% (active) in the test on SR leukemia; 26.3% with RPMI-8226 leukemia; 37.1% in the test on OVCAR-8 ovarian; 21.9% with OVCAR-5 ovarian; 52.1% with OVCAR-4 ovarian; 0.85% (active) with SK-OV-3 ovarian. Also, the growth is -12.4% (active) with IGROV1 ovarian, 7.33% (active) in the test with OVCAR-3 ovarian, 6.13% (active) in the test with HS 578T breast and 78.3% in the test on NCI/ADR-RES ovarian.

With `COc1ccc(/C=C2\C(=O)N=C3N2NC(c2cc(Br)ccc2O)C=C(C)N3c2ccccc2)cc1` (stereo not given), the growth is 102% with SR leukemia; 91.5% in the test with RPMI-8226 leukemia; 98.1% in the test on OVCAR-8 ovarian; 104% with OVCAR-5 ovarian; 96.5% in the test on OVCAR-4 ovarian; 99.6% with SK-OV-3 ovarian. Further, the growth is 91% with IGROV1 ovarian, 103% in the test with OVCAR-3 ovarian, 95.9% with HS 578T breast and 93.9% with NCI/ADR-RES ovarian.

In the case of `C=C(C)[C@@H]1CC[C@]2(C(=O)NCC#CCN3CCN(C)CC3)CC[C@]3(C)[C@H](CC[C@@H]4[C@@](C)(CCC#N)[C@H](C(=C)C)CC[C@]43C)[C@@H]12`, the growth with SR leukemia is -12.1% (active); in the test on RPMI-8226 leukemia it was 33.6%; in the test with OVCAR-8 ovarian, 70.7%; with OVCAR-5 ovarian it was 64.5%; with OVCAR-4 ovarian, 52.8%; in the test on SK-OV-3 ovarian, 72.6%. For the same compound, the growth is 43.5% in the test with IGROV1 ovarian, 54.2% in the test with OVCAR-3 ovarian, 65.5% in the test with HS 578T breast and 55.8% with NCI/ADR-RES ovarian.

As to `CN(C)CCCC1(c2ccc(F)cc2)OCc2cc(-c3cccc4[nH]ccc34)ccc21` (stereo not given), the growth in the test with SR leukemia was -14.9% (active); in the test on RPMI-8226 leukemia, 39.7%; with OVCAR-8 ovarian it was 20.5%; with OVCAR-5 ovarian, 70.1%; with OVCAR-4 ovarian it was 30.9%; with SK-OV-3 ovarian it was 52.5%. Further, the growth is 20.2% in the test with IGROV1 ovarian, 31% with OVCAR-3 ovarian, 31.7% with HS 578T breast and 25.9% in the test on NCI/ADR-RES ovarian.

On to `CC1(C)CCC(S(=O)(=O)c2ccc3c(c2)/C(=N\O)c2cc(S(=O)(=O)N4CCC(O)(c5cccc(C(F)(F)F)c5)CC4)ccc2-3)CC1`, for which the growth in the test with SR leukemia is -54% (active); with RPMI-8226 leukemia it was -52.5% (active); with OVCAR-8 ovarian it was -73% (active); in the test on OVCAR-5 ovarian it was -80.3% (active); in the test on OVCAR-4 ovarian, -92.6% (active); in the test with SK-OV-3 ovarian, -99.6% (active). In addition, the growth is -32.1% (active) in the test on IGROV1 ovarian, -98.3% (active) in the test with OVCAR-3 ovarian, -56.4% (active) with HS 578T breast and 61% in the test with NCI/ADR-RES ovarian.

For the compound `CC(C)(C)n1cc(-c2ccnc(NCCCNS(=O)(=O)c3ccc(F)cc3)c2)c(-c2cccc(F)c2)n1`, the growth in the test on SR leukemia is 14.3%; with RPMI-8226 leukemia it was 28.1%; in the test with OVCAR-8 ovarian it was 54.8%; in the test on OVCAR-5 ovarian, 69%; with OVCAR-4 ovarian it was 79.2%; with SK-OV-3 ovarian, 75.3%. Also, the growth was 68.6% with IGROV1 ovarian, 74.8% in the test on OVCAR-3 ovarian, 78.9% with HS 578T breast and 52% in the test on NCI/ADR-RES ovarian.

For the compound `CCN(CC)c1ccc(/C=C/C(=O)c2ccc(Nc3nc(Nc4ccccc4)nc(Nc4ccccc4)n3)cc2)cc1`, the growth is 39% with SR leukemia; -23.6% (active) in the test on RPMI-8226 leukemia; 43.8% with OVCAR-8 ovarian; 71.3% with OVCAR-5 ovarian; 58.5% with OVCAR-4 ovarian; 77.4% in the test on SK-OV-3 ovarian. The growth in the test with IGROV1 ovarian is 47.8%; with OVCAR-3 ovarian, 46.5%; in the test on HS 578T breast it was 26.2%; in the test with NCI/ADR-RES ovarian, 39.1%.

On to `COc1ccc(/C=N/C2=C(C#N)C(c3cccc(Cl)c3)c3c(ccc4ccccc34)O2)cc1` (stereo not given), for which the growth was 17.7% with SR leukemia; 17.4% in the test on RPMI-8226 leukemia; 47.1% in the test with OVCAR-8 ovarian; 62.3% in the test with OVCAR-5 ovarian; 52.8% in the test with OVCAR-4 ovarian; 52.4% with SK-OV-3 ovarian. Further, the growth in the test with IGROV1 ovarian was 32.9%; in the test with OVCAR-3 ovarian, 12.5%; with HS 578T breast, 15.9%; in the test on NCI/ADR-RES ovarian, 22.1%.

`N=C(N)c1ccc(-c2ccc(-c3ccc(F)cc3)o2)o1`: the growth with SR leukemia is -8.15% (active); in the test with RPMI-8226 leukemia, -2.26% (active); with OVCAR-8 ovarian, 5% (active); in the test on OVCAR-5 ovarian, 58.4%; with OVCAR-4 ovarian, 62%; in the test with SK-OV-3 ovarian, 28.1%. For the same compound, the growth was 44.9% in the test on IGROV1 ovarian, 7.31% (active) with OVCAR-3 ovarian, 30.5% in the test with HS 578T breast and 22.6% in the test on NCI/ADR-RES ovarian.

Take `O=C(Nc1nc2ccc(F)cc2s1)c1cccnc1Nc1ccc(Cl)cc1`: the growth in the test on SR leukemia is 29.5%; in the test on RPMI-8226 leukemia it was 25%; with OVCAR-8 ovarian, 47.3%; with OVCAR-5 ovarian, 90.9%; with OVCAR-4 ovarian, -13.1% (active); with SK-OV-3 ovarian it was 58%. Also, the growth is 39.9% with IGROV1 ovarian, 13.6% in the test with OVCAR-3 ovarian, 39.6% in the test on HS 578T breast and 10.5% in the test on NCI/ADR-RES ovarian.

In the case of `N#Cc1cccc(F)c1`, the growth with SR leukemia is 98.1%; in the test on RPMI-8226 leukemia, 113%; in the test with OVCAR-8 ovarian, 109%; in the test on OVCAR-5 ovarian, 83.1%; in the test with OVCAR-4 ovarian, 118%; in the test with SK-OV-3 ovarian, 111%. Moreover, the growth with IGROV1 ovarian is 106%; in the test with OVCAR-3 ovarian it was 126%; in the test with HS 578T breast it was 107%; with NCI/ADR-RES ovarian it was 104%.

In the case of `CCN1C(=O)N(CC)C2C1NN=c1s/c(=C\c3ccc(Cl)cc3Cl)c(=O)n12` (stereo not given), the growth was 12.3% in the test on SR leukemia; 16.5% in the test with RPMI-8226 leukemia; 10.8% in the test with OVCAR-8 ovarian; 28.2% in the test with OVCAR-5 ovarian; 46.1% in the test with OVCAR-4 ovarian; 29.2% in the test with SK-OV-3 ovarian. Besides, the growth in the test with IGROV1 ovarian was 13.4%; in the test with OVCAR-3 ovarian, -43.3% (active); in the test with HS 578T breast, 15.8%; in the test on NCI/ADR-RES ovarian, 5.65% (active).

(Values after PubChem BioAssay (NCI).)
